PubChem BioAssay (Tox21)
Values joined by “and” are separate entries in the source; they are usually repeats but may differ in a detail not shown here. Equal values may be shown once. Results filed as inconclusive are left out. A call without a number means that no potency is given here. The source holds several records for some structures; these can differ, active in one and inactive in another. Active and inactive are the calls of the source. The call rests on the fitted dose curve; in most records, active means well fitted curve in the direction sought with a large enough effect in the repeat runs; inconclusive means weak or mixed curves; inactive means no such curve, though single readings can be large; an effect the other way counts as inactive or inconclusive.

What was measured:
[1] = A CellTox Green Cytotoxicity Assay to monitor cytotoxicity in HEK293 cells - 40 hour (AID 1224871); further: nearly all actives have a fitted effect of over 45% in size; further: potency means the concentration at half of the fitted maximal effect
How it was run: (§1)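 Dead-cell fluorescence measured kinetically: asymmetric cyanine dye, HEK293, 600 cells/well, 5 h settle, 23 nL cpd/DMSO, 37 C, reads 0–40 h every 8 h.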

[2] = qHTS RealTime-Glo MT Cell Viability Assay in HEK293 cells - 16 hour (AID 1224872); further: nearly all actives have a fitted effect of over 50% in size; further: potency means the concentration at half of the fitted maximal effect
How it was run: (§2)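 Luminescence generated by NanoLuc from substrate produced by living HEK293 cells served as the viability signal. Each value reflects the reading at its stated time point during continuous 40 h compound exposure at 37 C.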

[3] = qHTS RealTime-Glo MT Cell Viability Assay in HepG2 cells - 8 hour (AID 1224873); further: nearly all actives have a fitted effect of over 55% in size
How it was run: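 HepG2 cells mixed with RealTime-Glo MT reagents (NanoLuc plus cell-permeant prosubstrate) were seeded at 600 cells/well, incubated 5 h at 37 C/5% CO2, then pinned with compounds in DMSO; nonlytic luminescence tracked viability during 40 h treatment.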

[4] = qHTS RealTime-Glo MT Cell Viability Assay in HEK293 cells - 40 hour (AID 1224874); settings: RealTime-Glo luminescence; max response: stronger effect = lower value; further: nearly all actives have a fitted effect of over 50% in size
How it was run: (§3)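 600 HEK293 cells per well, dispensed already mixed with RealTime-Glo MT reagents. Compound dosing came 5 h later. The same wells were read for luminescence at 0, 8, 16, 24, 32 and 40 h of exposure at 37 C.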

[5] = A CellTox Green Cytotoxicity Assay to monitor cytotoxicity in HEK293 cells - 24 hour (AID 1224875); further: nearly all actives have a fitted effect of over 45% in size; further: potency means the concentration at half of the fitted maximal effect
How it was run: as §1

[6] = A CellTox Green Cytotoxicity Assay to monitor cytotoxicity in HepG2 cells - 16 hour (AID 1224876); further: nearly all actives have a fitted effect of over 45% in size; further: potency means the concentration at half of the fitted maximal effect
How it was run: (§4)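 First, HepG2 cells (600/well) mixed with reagent were plated; second, after 5 h at 37 C they received compounds via pintool; third, fluorescence was measured at 0 h through 40 h at 8 h intervals.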

[7] = qHTS RealTime-Glo MT Cell Viability Assay in HepG2 cells - 32 hour (AID 1224877); further: nearly all actives have a fitted effect of over 55% in size; further: potency means the concentration at half of the fitted maximal effect
How it was run: (§5)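 Tox21 10K library screened in qHTS format on HepG2 cells carrying RealTime-Glo reagents. Compounds were added after a 5 h preincubation, and the luminescent signal from continuous culture was measured repeatedly during 40 h treatment.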

[8] = A CellTox Green Cytotoxicity Assay to monitor cytotoxicity in HepG2 cells - 24 hour (AID 1224878); further: nearly all actives have a fitted effect of over 45% in size; further: potency means the concentration at half of the fitted maximal effect
How it was run: as §4

[9] = A CellTox Green Cytotoxicity Assay to monitor cytotoxicity in HepG2 cells - 40 hour (AID 1224879); further: nearly all actives have a fitted effect of over 40% in size; further: potency means the concentration at half of the fitted maximal effect
How it was run: as §4

[10] = A CellTox Green Cytotoxicity Assay to monitor cytotoxicity in HEK293 cells - 32 hour (AID 1224881); further: nearly all actives have a fitted effect of over 40% in size; further: potency means the concentration at half of the fitted maximal effect
How it was run: as §1

[11] = A CellTox Green Cytotoxicity Assay to monitor cytotoxicity in HepG2 cells - 0 hour (AID 1224882); further: nearly all actives have a fitted effect of over 35% in size; further: potency means the concentration at half of the fitted maximal effect
How it was run: as §4

[12] = A CellTox Green Cytotoxicity Assay to monitor cytotoxicity in HepG2 cells - 32 hour (AID 1224883); further: nearly all actives have a fitted effect of over 50% in size; further: potency means the concentration at half of the fitted maximal effect
How it was run: as §4

[13] = A CellTox Green Cytotoxicity Assay to monitor cytotoxicity in HEK293 cells - 8 hour (AID 1224884); further: nearly all actives have a fitted effect of over 35% in size; further: potency means the concentration at half of the fitted maximal effect
How it was run: as §1

[14] = qHTS RealTime-Glo MT Cell Viability Assay in HepG2 cells - 16 hour (AID 1224885); further: nearly all actives have a fitted effect of over 50% in size; further: potency means the concentration at half of the fitted maximal effect
How it was run: as §5

[15] = qHTS RealTime-Glo MT Cell Viability Assay in HEK293 cells - 24 hour (AID 1224886); further: nearly all actives have a fitted effect of over 50% in size; further: potency means the concentration at half of the fitted maximal effect
How it was run: as §2

[16] = qHTS RealTime-Glo MT Cell Viability Assay in HEK293 cells - 8 hour (AID 1224887); further: nearly all actives have a fitted effect of over 50% in size; further: potency means the concentration at half of the fitted maximal effect
How it was run: as §3

[17] = A CellTox Green Cytotoxicity Assay to monitor cytotoxicity in HEK293 cells - 16 hour (AID 1224888); further: nearly all actives have a fitted effect of over 35% in size; further: potency means the concentration at half of the fitted maximal effect
How it was run: as §1

[18] = qHTS RealTime-Glo MT Cell Viability Assay in HepG2 cells - 0 hour (AID 1224889); further: nearly all actives have a fitted effect of over 50% in size; further: potency means the concentration at half of the fitted maximal effect
How it was run: as §5

[19] = qHTS RealTime-Glo MT Cell Viability Assay in HEK293 cells - 0 hour (AID 1224880); further: nearly all actives have a fitted effect of over 45% in size; further: potency means the concentration at half of the fitted maximal effect
How it was run: as §3

Structure (SMILES): ClC(Cl)(Br)Br
- Potency [1]: inactive
- Potency [2]: inactive
- Potency [3]: inactive
- max response [4]: -1.43% (inactive)
- Potency [5]: inactive
- Potency [6]: inactive
- Potency [7]: inactive
- Potency [8]: inactive
- Potency [9]: inactive
- Potency [10]: inactive
- Potency [11]: inactive
- Potency [12]: inactive
- Potency [13]: inactive
- Potency [14]: inactive
- Potency [15]: inactive
- Potency [16]: inactive
- Potency [17]: inactive
- Potency [18]: inactive

Structure (SMILES): CCCCCOC(=O)CCCCC
- Potency [1]: inactive
- Potency [2]: inactive
- Potency [3]: inactive
- max response [4]: 7.06% (inactive)
- Potency [5]: inactive
- Potency [6]: inactive
- Potency [7]: inactive
- Potency [9]: inactive
- Potency [19]: inactive
- Potency [10]: inactive
- Potency [11]: inactive
- Potency [12]: inactive
- Potency [13]: inactive
- Potency [14]: inactive
- Potency [15]: inactive
- Potency [16]: inactive
- Potency [17]: inactive
- Potency [18]: inactive

Structure (SMILES): COc1ccccc1OCC(O)CN1CCN(CC(=O)Nc2c(C)cccc2C)CC1 (stereo not given)
- Potency [1]: inactive
- Potency [3]: inactive
- max response [4]: -12.4% (inactive)
- Potency [5]: inactive
- Potency [6]: inactive
- Potency [7]: inactive
- Potency [8]: inactive
- Potency [9]: inactive
- Potency [19]: inactive
- Potency [10]: inactive
- Potency [11]: inactive
- Potency [12]: inactive
- Potency [13]: inactive
- Potency [14]: inactive
- Potency [15]: inactive
- Potency [16]: inactive
- Potency [18]: inactive

Structure (SMILES): CC(=O)OCC(=O)[C@@]1(O)CC[C@H]2[C@@H]3CCC4=CC(=O)CC[C@]4(C)[C@H]3C(=O)C[C@@]21C
- Potency [1]: inactive
- Potency [3]: inactive
- max response [4]: -9.91% (inactive)
- Potency [6]: inactive
- Potency [7]: inactive
- Potency [8]: inactive
- Potency [9]: inactive
- Potency [19]: 6.01 µM (active)
- Potency [10]: inactive
- Potency [11]: inactive
- Potency [12]: inactive
- Potency [13]: inactive
- Potency [14]: inactive
- Potency [15]: inactive
- Potency [16]: inactive
- Potency [17]: inactive
- Potency [18]: 1.07 µM (active)

Structure (SMILES): Cc1cc2c(cc1S(N)(=O)=O)S(=O)(=O)CCC2
- Potency [1]: inactive
- Potency [3]: inactive
- max response [4]: 2.68% (inactive)
- Potency [6]: inactive
- Potency [7]: inactive
- Potency [8]: inactive
- Potency [9]: inactive
- Potency [10]: inactive
- Potency [11]: inactive
- Potency [12]: inactive
- Potency [13]: inactive
- Potency [14]: inactive
- Potency [15]: inactive
- Potency [16]: inactive
- Potency [17]: inactive
- Potency [18]: inactive

Structure (SMILES): CN(C)CCCN1c2ccccc2CCc2ccc(Cl)cc21
- Potency [1]: 49 µM (active) and 26.8 µM (active)
- Potency [2]: 43.6 µM (active)
- Potency [5]: 49 µM (active) and 23.9 µM (active)
- Potency [6]: 54.9 µM (active) and 21.3 µM (active)
- Potency [7]: 49 µM (active) and 23.9 µM (active)
- Potency [8]: 38.9 µM (active) and 23.9 µM (active)
- Potency [9]: 34.7 µM (active) and 23.9 µM (active)
- Potency [10]: 49 µM (active) and 26.8 µM (active)
- Potency [14]: 49 µM (active)
- Potency [15]: 38.9 µM (active) and 21.3 µM (active)
- Potency [16]: 43.6 µM (active) and inactive
- Potency [17]: 54.9 µM (active) and 23.9 µM (active)

Structure (SMILES): CN1C(=O)N(C)C(O)C1O (stereo not given)
- Potency [1]: inactive
- Potency [2]: inactive
- Potency [3]: inactive
- max response [4]: 1.97% (inactive)
- Potency [6]: inactive
- Potency [7]: inactive
- Potency [8]: inactive
- Potency [9]: inactive
- Potency [19]: inactive
- Potency [10]: inactive
- Potency [11]: inactive
- Potency [12]: inactive
- Potency [13]: inactive
- Potency [14]: inactive
- Potency [15]: inactive
- Potency [16]: inactive
- Potency [17]: inactive
- Potency [18]: inactive

Structure (SMILES): COCCc1ccc(OCC(O)CNC(C)C)cc1 (stereo not given)
- Potency [1]: inactive
- Potency [2]: inactive
- Potency [3]: inactive
- max response [4]: 1.31% (inactive) and -8.11% (inactive)
- Potency [5]: inactive
- Potency [6]: inactive
- Potency [7]: inactive
- Potency [9]: inactive
- Potency [10]: inactive
- Potency [11]: inactive
- Potency [13]: inactive
- Potency [14]: inactive
- Potency [15]: inactive
- Potency [16]: inactive
- Potency [17]: inactive
- Potency [18]: inactive

Structure (SMILES): COC(=O)CC(C)=O
- Potency [1]: inactive
- Potency [2]: inactive
- Potency [3]: inactive
- max response [4]: 11.5% (inactive)
- Potency [5]: inactive
- Potency [6]: inactive
- Potency [7]: inactive
- Potency [9]: inactive
- Potency [11]: inactive
- Potency [12]: inactive
- Potency [13]: inactive
- Potency [14]: inactive
- Potency [15]: inactive
- Potency [16]: inactive
- Potency [17]: inactive
- Potency [18]: inactive

Structure (SMILES): O=C1CC2CC1C1CCCC21 (stereo not given)
- Potency [2]: inactive
- Potency [3]: inactive
- max response [4]: -4.86% (inactive)
- Potency [6]: inactive
- Potency [7]: inactive
- Potency [9]: inactive
- Potency [19]: inactive
- Potency [11]: inactive
- Potency [12]: inactive
- Potency [14]: inactive
- Potency [15]: inactive
- Potency [16]: inactive
- Potency [18]: inactive

Structure (SMILES): CN(C)CCCSc1ccccc1NC(=O)/C=C/c1ccccc1
- Potency [1]: 19 µM (active)
- Potency [2]: inactive
- max response [4]: -11.2% (inactive)
- Potency [5]: 19 µM (active)
- Potency [6]: 21.3 µM (active)
- Potency [7]: inactive
- Potency [8]: 19 µM (active)
- Potency [9]: 19 µM (active)
- Potency [19]: inactive
- Potency [10]: 19 µM (active)
- Potency [11]: 19 µM (active)
- Potency [12]: 19 µM (active)
- Potency [13]: 16.9 µM (active)
- Potency [14]: inactive
- Potency [15]: inactive
- Potency [16]: inactive
- Potency [17]: 16.9 µM (active)
- Potency [18]: inactive

Structure (SMILES): O=c1n(CCO)c(=O)n(CCO)c(=O)n1CCO
- Potency [1]: inactive and 38.9 µM (active)
- Potency [2]: inactive
- Potency [3]: inactive
- max response [4]: -3.8% (inactive) and 5.95% (inactive)
- Potency [6]: inactive and 38.9 µM (active)
- Potency [7]: inactive
- Potency [8]: inactive and 38.9 µM (active)
- Potency [9]: inactive and 43.6 µM (active)
- Potency [19]: inactive
- Potency [10]: inactive and 38.9 µM (active)
- Potency [11]: inactive and 43.6 µM (active)
- Potency [13]: inactive and 43.6 µM (active)
- Potency [14]: inactive
- Potency [15]: inactive
- Potency [16]: inactive
- Potency [18]: inactive

Structure (SMILES): CCCCCCCCS(=O)(=O)Cl
- Potency [1]: inactive
- Potency [2]: inactive
- Potency [3]: inactive
- Potency [5]: inactive
- Potency [6]: inactive
- Potency [7]: inactive
- Potency [8]: inactive
- Potency [9]: inactive
- Potency [19]: inactive
- Potency [10]: inactive
- Potency [11]: inactive
- Potency [12]: inactive
- Potency [13]: inactive
- Potency [14]: inactive
- Potency [15]: inactive
- Potency [16]: inactive
- Potency [17]: inactive
- Potency [18]: inactive

Structure (SMILES): CC(C)(CC(=O)O)C(=O)O
- Potency [1]: inactive
- Potency [2]: inactive
- Potency [3]: inactive
- max response [4]: 0.211% (inactive)
- Potency [5]: inactive
- Potency [6]: inactive
- Potency [7]: inactive
- Potency [8]: inactive
- Potency [19]: inactive
- Potency [10]: inactive
- Potency [11]: inactive
- Potency [13]: inactive
- Potency [14]: inactive
- Potency [15]: inactive
- Potency [16]: inactive
- Potency [17]: inactive
- Potency [18]: inactive
